HCV inh: qHTS Assay for Inhibitors of Hepatitis C Virus (HCV); Huh7.5.1 HCVcc-Cre infection, luciferase reporter, 44 h; Potency, µM (highest dose often 41.8 µM), for inactives: at the top dose activity change, negative = inhibition, most hits filed as inhibitors; 340,000 compounds, 3.4% hits; AID 651820, 2012; note: potency is the fitted concentration of half-maximal effect
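Cells (1,000/well) were plated 4 h before compound, then infected with HCVcc-Cre virus (~0.5 moi). After 44 h further culture, infection was read as luciferase luminescence following a 15 min substrate incubation at room temperature.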
VACV mCherry inh: qHTS for Stage-Specific Inhibitors of Vaccinia Orthopoxvirus: mCherry Reporter Primary qHTS. Vaccinia virus mCherry reporter infection, fluorescence. 310,000 compounds, 0.63% hits. Potency, µM (series often up to 36.5 µM), without a hit: at the highest dose activity change, negative = inhibition, hits mostly inhibitors; calls by dose curve; tested in A549 cells; note: potency is the fitted concentration of half-maximal effect; nearly all actives have a fitted effect of over 35% in size
FMDV inh: High Throughput Screening for Foot and Mouth Disease Virus Antivirals; 410,000 compounds, 1.2% hits; Potency, µM (titrated, usually from 57.9 µM), for the others: top-dose activity change, negative = inhibition, actives largely listed as inhibitors; FMDV antiviral cell-based qHTS; calls by dose curve; tested in HEK293T cells; note: read-out not given here; potency is the fitted concentration of half-maximal effect; nearly all actives have a fitted effect of over 45% in size
Sm TGR inh: qHTS Assay for the Inhibitors of Schistosoma Mansoni Peroxiredoxins; Schistosoma mansoni thioredoxin glutathione reductase (TGR), Q962Y6; purified TGR, DTNB reduction, TNB absorbance 405 nm; Potency, µM (highest dose often 114 µM), without a hit: top-dose activity change, negative = inhibition, usual class: inhibitors; 360,000 compounds, 3% hits; AID 485364, 2010; note: potency is the fitted concentration of half-maximal effect; nearly all actives have a fitted effect of over 60% in size
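TGR 20 nM + NADPH 100 uM (dispensed conc.), cpd preinc 15 min RT; start with NADPH (500 uM addition) then DTNB (15 mM addition). Kinetic TNB absorbance, 405 nm filter. Four-parameter Hill fit across titration.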
HCMV inh: qHTS Assay for inhibitors of the human cytomegalovirus (HCMV). HFF cells, HCMV-luciferase reporter, 72 h; active compounds read low. activity change, negative = inhibition, % at 57.5 µM. 410,000 compounds, 4.5% hits; in the data active = activity change below about -60%; inconclusive = no clear call, values can overlap the other calls; inactive = above about -39%
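Two compound doses tested in HFFs infected with HCMV-luciferase, MOI 1 PFU/cell, 72 h at 37C. Lysate luminescence read with OneGlo; data normalized against buffer-only and 10uM Salinomycin inhibitor controls.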
Vaccinia Venus: qHTS for Stage-Specific Inhibitors of Vaccinia Orthopoxvirus: Venus Reporter Primary qHTS | Vaccinia virus Venus reporter expression, fluorescence | Potency, µM (series often up to 36.5 µM), without a hit: top-dose activity change, negative = inhibition, usual class: inhibitors | 330,000 compounds, 0.46% hits; calls by dose curve; tested in A549 cells; note: potency is the fitted concentration of half-maximal effect; nearly all actives have a fitted effect of over 30% in size
* = called active by the depositor; i = inactive; ? = inconclusive; · = no result given; [ ] = another dose, or the depositor's remark. Most compounds without a hit are left out; they make up all but 9.3% or so of the library. Unless noted, calls come from the whole dose curve; as a rule, active = well fitted curve in the direction sought with a large enough effect; inconclusive = small, poorly fitted or top-dose-only effect, or another doubt; inactive = no such curve, though single readings can be large; an effect the other way counts as inactive or inconclusive. % is set by controls: 0 for no effect and ±100 for the full control effect.

SMILES | HCV inh | VACV mCherry inh | FMDV inh | Sm TGR inh | HCMV inh | Vaccinia Venus
c1ccc(-c2cnc(CSc3nnc4ccccn34)o2)cc1 | 16% | · | 0% | 10µM* | 151 | ·
CSC1=NC(C)(C)C=C(/C=C/c2ccc(Cl)cc2)N1 | 8.9µM* | -25% | 20µM* | 5µM* | -74* | -25%
CC(=O)N/C(=C\c1ccccc1)C(=O)OCc1ccccc1 | 7% | i | -4% | 15% | 89 | 2%
CC(=O)N1CCN(Cc2ccc(Cl)nc2)CC1 | 17% | i | -8% | 0% | -78* | -10%
O=C1C(=O)c2cccc3cccc1c23 | 14% | -16% | -12% | -1% | ? | -13%
Cc1ccc(C)c(OCC(O)CN2CCN(CCN3C(=O)c4cccc5cccc(c45)C3=O)CC2)c1 (stereo unspecified) | ? | ? | 25µM* | -2% | -84* | ?
CCCCC/C=C/C1=CC(=O)C[C@H](c2ccc3c(c2)OCO3)C1 | 6% | ? | -29% | -9% | -23 | -7%
O=C(O)CCC(=O)N1CCCC1 | 2% | 0% | 4% | 20% | -38 | -14%
CCCOc1ccc(/C=N/NC(=O)C(=O)Nc2ccccn2)cc1 | 1% | -5% | -1% | -9% | ? | -10%
Cc1cc(N2CCN(C(=O)Oc3ccc([N+](=O)[O-])cc3)CC2)c2ccccc2n1 | · | 5% | 25µM* | · | ? | -20%
COc1ccc(C(CC(=O)c2ccc(C)cc2)Nc2ccc([N+](=O)[O-])cc2)cc1 (stereo unspecified) | 13µM* | -7% | 0% | -1% | -6 | -15%
CS(=O)(=O)c1nc2c(cc1C#N)CCCC2 | -11% | -7% | -15% | · | -25 | -10%
S=C(Nc1ccc(Oc2ccccc2)cc1)NC1CCCC1 | -1% | i | 66% | 2% | -33 | -12%
COc1ccc(S(=O)(=O)N(C)CC(=O)N2CCN(c3ccccc3)CC2)cc1 | 8% | -12% | -20% | -9% | -3 | -8%
O=C(CSc1n[nH]c(-c2ccccc2O)n1)NC1CCCCC1 | 7% | -12% | -24% | 6% | 4 | -19%
Cc1ccc(/C=C/C(=O)O)cc1S(=O)(=O)NCCO | 7% | · | -14% | 45µM* | -11 | -10%
CCCCNc1ncnc2sc3c(c12)CCN(CCC)C3 | ? | · | -25% | 4% | -62* | ·
CCOC(=O)c1nc2cc3n(c(CC(C)C)c-2c1C)CC(C)=C3C | -27% | i | -27% | 56µM* | -36 | 4%
Cc1cccc(Nc2nnc(SC3CCOC3=O)s2)c1C (stereo unspecified) | 10% | i | -6% | 7% | -81* | -5%
O=C(NCc1ccncc1)Nc1ccccc1 | 7% | -10% | -2% | 1% | 79 | -4%
COc1ccc(C(=O)C2CCCN(C(=O)c3ccc(CSC)o3)C2)cc1F (stereo unspecified) | 22% | -10% | -14% | 28µM* | -34 | -11%
Cc1cccc(NC(=O)Cc2coc3ccc4ccccc4c23)n1 | ? | i | -5% | 4% | -70* | 3%

Screens: PubChem, National Center for Advancing Translational Sciences (NCATS)
